# Out of some 52,000 compounds screened, about 4,300 (8.3%) were called active. No stated cut-off is given here; in the data, active means survival mostly below about 52% (no sharp cut-off); inactive means mostly above about 56%. Only a selection was taken, and actives are over-represented in it overall.
# System: DeltatarO mutant
# Assay: S. aureus survival, RN4220 and DeltatarO strains – OD600, teichoic acid synthesis inhibitors, primary screen (AID 463173)
# Conditions: S. aureus RN4220 wild type/DeltatarO growth, OD600, 18 h, stronger effect = lower value, screened at 18.75 µg/mL (by protocol)
row,Structure (SMILES),survival
1,CC(C)(C)c1ccc(-c2nc(NC(=O)CSc3ncnc4sc5c(c34)CCCC5)ns2)cc1,57% (active)
2,Cc1c(C(=O)N(C)C)sc2c1c(=O)n(-c1ccc(F)cc1)c(=O)n2Cc1ccccc1C#N,76% (inactive)
3,CCCN(CCC)c1nc(-c2ccccc2F)nc2ccccc12,4% (active)
4,COCCNC(=O)C(=O)NCC(c1cccnc1)N1CCN(c2ccccc2)CC1 (centres undefined),54% (active)
5,COc1ccc(-c2cc(C(=O)Oc3ccccc3)c3cc(C)ccc3n2)cc1,9% (active)
6,O=C(CC(NCc1ccccc1)C(=O)O)NC1CCCCC1 (centres undefined),102% (inactive)
7,COc1ccc(C2C(C#N)=C(N)Oc3cc4c(cc32)OCO4)cc1 (centres undefined),79% (inactive)
8,Cc1ccc2oc(-c3cc(NC(=O)c4oc5ccccc5c4C)ccc3Cl)nc2c1,62% (inactive)
9,CCOc1ccc(C2CC(=O)c3c([nH]c(C(=O)OCCOc4ccccc4)c3C)C2)cc1 (centres undefined),72% (inactive)
10,Cc1c(Cl)cccc1-n1ncc(C(=O)NC2CCCCC2)c1C1CCN(C(=O)OC(C)(C)C)CC1,94% (inactive)
11,O=C(Cn1ncc2c3ccccc3n(Cc3ccccc3)c2c1=O)N1CCCCCC1,82% (inactive)
12,COc1cccc(-c2noc(COc3cccc(C)c3C)n2)c1,84% (inactive)
13,CCOC(=O)c1cnc(SCC)[nH]c1=O,41% (active)
14,CCCN1CCc2nc(N3CCN(c4ncccn4)CC3)ncc2C1,75% (inactive)
15,COc1ccccc1CNC(=O)c1sc2nc3n(c(=O)c2c1C)CCC3,103% (inactive)
16,CCc1ccc(NC(=O)CSC2=Nc3ccccc3C3=NC(CC(=O)NCc4ccc5c(c4)OCO5)C(=O)N23)cc1 (centres undefined),107% (inactive)
17,COc1ccc(-c2n[nH]c3c2C(c2ccc(Cl)cc2Cl)NC3=O)cc1 (centres undefined),-12% (active)
18,CCOC(=O)c1ccc(NC(=O)c2sc3ccccc3c2Cl)cc1,67% (inactive)
19,CCn1c(CN2CCCCC2)nc2cc(NC(=O)c3ccc([N+](=O)[O-])cc3)ccc21,90% (inactive)
20,CC(C(=O)c1ccccc1)n1cnc2ccccc2c1=O (centres undefined),104% (inactive)
21,OCCn1nnnc1-c1ccccc1,85% (inactive)
22,CCC1CCCCN1C(=O)CSc1nnc(-c2ccc(OC)c(OC)c2)o1 (centres undefined),71% (inactive)
23,Cc1nc(-c2ccccc2)sc1-c1ccc(SCC(=O)Nc2cccc(C(F)(F)F)c2)nn1,41% (inactive)
24,COc1ccc(C2c3c(n(C)c4ccccc34)C(=O)N2CC(=O)Nc2cccc(Cl)c2)cc1 (centres undefined),80% (inactive)
25,CC(=O)N1CCc2cc(Br)cc(S(=O)(=O)CCC(=O)N3CCN(c4ccccc4)CC3)c21,53% (active)
26,CCSc1oc(-c2ccco2)nc1S(=O)(=O)c1ccc(Br)cc1,54% (inactive)
27,Cc1ccccc1-c1nnc(CN2CCN(c3ccccn3)CC2)o1,120% (inactive)

row,Structure (SMILES),survival
1,COc1ccc(OCC(=O)N2CCC(c3nc4ccccc4s3)CC2)cc1,68% (inactive)
2,Cc1cc(C)cc(OCc2cc(=O)n3cc(C)sc3n2)c1,81% (inactive)
3,O=C(Nc1ccc(-c2cc(C(F)(F)F)nn2-c2ccccc2)cc1)c1cccc(F)c1,26% (active)
4,COc1cc(C2C(C(=O)Nc3ccccc3C)=C(C)Nc3ncnn32)ccc1OCC(N)=O (centres undefined),82% (inactive)
5,CCN(c1ccc(OC)cc1)S(=O)(=O)c1ccc2[nH]c3c(c2c1)CCCCC3,80% (inactive)
6,Cc1ccc(-c2onc(C)c2C)cc1S(=O)(=O)NC1CCC(C)CC1 (centres undefined),82% (inactive)
7,CCn1cc(C(=O)N2CCN(c3ccc(F)cc3)CC2)c(=O)c2cc(S(=O)(=O)N(C)C3CCCCC3)ccc21,73% (inactive)
8,Cc1ccc2ncc(C(=O)N3CCN(c4ccccc4F)CC3)c(=O)n2c1,102% (inactive)
9,O=C(/C=C\c1ccc2c(c1)OCO2)NC1CC(=O)N(c2ccccc2)C1 (centres undefined),134% (inactive)
10,CC(NC(=O)c1ccc2c(c1)N(Cc1ccc(Cl)cc1)C(=O)c1ccccc1S2=O)c1ccccc1 (centres undefined),73% (inactive)
11,COCCn1c(C)cc(O)c(C(c2ccccc2Cl)N2CCN(c3ccccc3)CC2)c1=O (centres undefined),87% (inactive)
12,CCOC(=O)c1scc(-c2ccccc2)c1S(=O)(=O)Nc1ccc(N(C)C)cc1,86% (inactive)
13,CCOc1ccc(NC(=O)c2c(NC(=O)c3ccccc3F)sc3c2CCC3)cc1,155% (inactive)
14,Cc1ccccc1-n1nc(CO)c(C(=O)NCCc2ccccc2)n1,86% (inactive)
15,CCOc1ccc(Nc2nc(C)c(NC(=O)c3ccc(C)cc3)c(Nc3ccc(OCC)cc3)n2)cc1,123% (inactive)
16,COCCNc1ccc(-c2nc(-c3ccccn3)no2)cc1[N+](=O)[O-],43% (active)
17,COc1ccc(OC)c(NC(=O)c2cn(CC(C)C)c(=O)c3cc(OC)c(OC)cc23)c1,50% (active)
18,Cc1cccc(Cc2c(C)nc3nc(SCc4ccccc4C)nn3c2C)c1,95% (inactive)
19,COC(=O)c1sccc1S(=O)(=O)N(CC(=O)Nc1cc(F)ccc1F)c1ccc(C)c(C)c1,128% (inactive)
20,O=C(CN1CCCN(Cc2ccccc2Cl)S1(=O)=O)NCc1ccccc1,94% (inactive)
21,C=CCn1c(SC(C)C)nc2sc3c(c2c1=O)CCCC3,71% (inactive)
22,CCN(CC)S(=O)(=O)c1ccc2c(c1)c(=O)c(C(=O)N1CCN(c3cccc(C)c3)C(C)C1)cn2C (centres undefined),78% (inactive)
23,Cc1ccc2[nH]c(=O)c3cc(C(=O)NCCc4ccc(Cl)cc4)sc3c2c1,74% (inactive)
24,CCOc1ccc(OCC)c(NS(=O)(=O)c2c(C(=O)N3CCCCCC3)c(C)n(C)c2C)c1,76% (inactive)
25,COc1ccccc1NC(=O)c1cc2c(-c3ccccc3)nn(-c3ccccc3)c2s1,89% (inactive)
26,Cc1ccc(Cn2c(CNC(=O)c3ccc(Cl)c([N+](=O)[O-])c3)nc3cccnc32)cc1,88% (inactive)
27,CC(=O)Nc1ccc(S(=O)(=O)N2CCC(C)CC2)cc1,96% (inactive)

# — PubChem BioAssay AID463173 (ICCB-Longwood Screening Facility, Harvard Medical School, 2010)
